Sfp PPTase inh = Sfp phosphopantetheinyl transferase inhibition; hit rate 3.5% among 310,000; Biochemical Sfp PPTase activity, qHTS; Q9F4F7; Potency, µM, without a hit: largest response in the series, negative = inhibition, actives largely listed as inhibitors; AID 1490;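 also: the enzyme is Sfp with the accession as filed and its product quenches rhodamine fluorescence; potency is read from the fitted curve at half-maximal effect; 0% = enzyme reaction without inhibitor and -100% = no enzyme wells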
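With Hepes-Na pH 7.6 buffer containing 10 mM MgCl2, Sfp (15 nM) modified BHQ-2-YbbR (12.5 uM) using rhodamine-CoA (5 uM). Two reads 30 minutes apart at 525/598 nm yielded each well's rate.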
FBPA coupling cs = inhibits coupling enzyme system, counter-screen for aldolase hits; coupling enzyme system counterscreen, AmpLite Red fluorescence; activity change, negative = inhibition, % at 58.2 µM, hits read low; hit rate 0.67% among 290,000; AID 2472; in the data active = activity change below about -30%
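Activity here indicates interference with the coupling reaction, not aldolase inhibition. Compounds at 57.5 uM final met coupling enzymes for 10 min at RT; substrate and AmpLite Red detection followed, with a 525/598 nm fluorescence read after 20 min.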
Tau ThT inhib = inhibitors of human tau fibril formation, thioflavin T binding. AID 1460. P10636. Potency, µM (highest dose often 57.4 µM), inactives show top-dose activity, negative = inhibition, most hits filed as inhibitors. recombinant tau K18 P301L, heparin-induced fibrillization, ThT fluorescence. hit rate 2.1% among 270,000; also: potency is read from the fitted curve at half-maximal effect; nearly all actives have a fitted effect of over 55% in size
Target sequence (P10636 561-689 P618L limits assumed): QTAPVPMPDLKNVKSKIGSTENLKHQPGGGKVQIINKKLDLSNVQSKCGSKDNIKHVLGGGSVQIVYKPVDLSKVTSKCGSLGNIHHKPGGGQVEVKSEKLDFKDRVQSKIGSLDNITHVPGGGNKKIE
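Using a mix of unlabeled (15 uM) and Alexa 594-labeled (0.24 uM) tau K18 P301L, heparin-triggered fibrillization over 6 hr at 37 C was scored by ThT fluorescence.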
Tau FP inhib = blocks human tau fibril formation measured by polarization. AID 1468. Potency, µM (doses to about 57.7 µM), without a hit: at the highest dose activity, negative = inhibition, most hits filed as inhibitors. hit rate 0.39% among 280,000. K18 P301L tau heparin fibrillization, Alexa594 FP, 6 h. P10636; also: potency is read from the fitted curve at half-maximal effect; nearly all actives have a fitted effect of over 55% in size
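Quantitative HTS format: compounds meet 15 uM recombinant K18 P301L tau and Alexa 594-tau tracer in 100 mM sodium acetate pH 7; 20 uM heparin triggers fibrillization at 37 C over 6 hr; FP gives the signal.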
Tau fluor cs = counter-screen for tau fibril formation inhibitors. tau K18 P301L Alexa594 fluorescence, heparin fibrillization. hit rate 0.93% among 280,000. Potency, µM (titrated, usually from 57.7 µM), for the others: at the top dose activity change, negative = decrease. AID 1463; also: potency is read from the fitted curve at half-maximal effect; nearly all actives have a fitted effect of over 55% in size
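Human tau K18 P301L (15 uM unlabeled, 0.24 uM Alexa 594-labeled) in 100 mM sodium acetate pH 7 with 20 uM heparin, 6 hr at 37 C. ThT 30 uM added, 1 hr ambient; Alexa 594 FP and total fluorescence read at 555/632 nm.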
Starred values were filed as active, the others as inactive; ? = inconclusive; nt = not tested or not shown; [ ] = remark or other dose. Only some compounds are listed: those with a hit (about 5.2% of all), similar ones and a draw of the others. Unless noted, calls follow the shape of the dose curve; as a rule, active = well fitted curve in the direction sought with a large enough effect; inconclusive = small, poorly fitted or top-dose-only effect, or another doubt; inactive = no such curve, though single readings can be large; an effect the other way counts as inactive or inconclusive. Unless noted, % is scaled to controls: 0 for no effect and ±100 for the full control effect.

SMILES	Sfp PPTase inh	FBPA coupling cs	Tau ThT inhib	Tau FP inhib	Tau fluor cs
O=C(O)c1ccc(CSc2nnc(-c3ccco3)n2-c2ccccc2)cc1	-13%	-2	-7%	2%	-6%
CC(=O)N1CCc2c(sc3c2c(=O)n(CCc2ccccc2)c(=O)n3Cc2ccc(F)cc2)C1	nt	nt	?	-4%	-27%
CC1(C)CC(=O)C2=C(C1)Nc1[nH]c(=S)[nH]c(=O)c1C2c1ccccc1 (stereo not drawn)	28µM*	0	-16%	-3%	-2%
CCn1ncc(/C=C2/SC(=S)NC2=O)c1C	-11%	0	-13%	2%	7%
COc1ccc(NS(=O)(=O)c2ccc3oc4ccccc4c3c2)cn1	56µM*	1	9%	-5%	?
O=C(COc1ccc(F)cc1)Nc1ccc2c(c1)OCCO2	0%	0	nt	nt	nt
Cc1cc(N2CCCC2)ccc1/C=N/n1cnnc1	-6%	-3	7.1µM*	-5%	-29%
COc1ccc(/C=N/c2c(-c3ccc(OC)cc3)nc3n2CCS3)cc1	-20%	1	14µM*	-4%	?
O=C(c1ccc(Cl)cc1)c1oc2ccccc2c1CS(=O)c1ccc(Cl)cc1 (stereo not drawn)	56µM*	-8	-10%	-11%	2%
Cc1ccccc1Nc1c(-c2c(F)cccc2Cl)nc2ccc(Br)cn12	nt	nt	-6%	-5%	-9%
COc1cc(/C=C/C(=O)c2c(O)ccc3c(C)cc(=O)oc23)ccc1O	-16%	3	16µM*	-3%	-21%
COc1cccc(C(=O)N2CCN(Cc3ccccc3C(F)(F)F)CC2)c1	56µM*	0	-9%	11%	-3%
Cc1ccc(F)c(C2C3C=CCC(C)C3C(=O)N2Cc2ccccc2)c1 (stereo not drawn)	-14%	2	nt	nt	nt
Cc1ccc(NC(=O)Nc2sc(=S)n(C)c2C)cc1	56µM*	1	?	14%	?
Cc1cc(C)n(CC(=O)N/N=C/c2cc(Br)cc([N+](=O)[O-])c2O)n1	23%	12	?	3%	4%
CC1(C)Cc2c(C#N)c(NCC3CCCO3)nc(-c3ccco3)c2CO1 (stereo not drawn)	7.9µM*	-7	?	-2%	-7%
O=c1cnc2cncnc2n1Cc1ccccc1	8%	5	nt	nt	nt
CCOC(=O)c1c(-c2cccc([N+](=O)[O-])c2)csc1N	-14%	-13	?	7%	22µM*[quencher]
CN1CCN(C(=S)c2ccc(-c3cccc([N+](=O)[O-])c3)o2)CC1	-16%	-1	?	-7%	?
O=C(O)c1ccccc1N/N=C/c1cc(Br)cc(Br)c1O	-13%	9	14µM*	22%	?
Cc1cc(Cl)ccc1NC(=O)CCn1nc(C)c2c(C)n(-c3ccccc3)nc2c1=O	nt	nt	14%	2%	9%
Cc1oc2ccc(O)c(CN3CCCCCC3)c2c1C(=O)Nc1cccc(C(F)(F)F)c1	nt	nt	-10%	-6%	-21%
CC1=NN(c2cccc(C(=O)O)c2)C(=O)/C1=C\C=C/c1ccccc1	50µM*	-3	7.1µM*	?	?
CCOc1ccccc1NC(=O)Cc1csc(COc2cccc(C)c2)n1	nt	nt	?	-11%	-23%
COCCNC(=S)Nc1ccc(N2CCCCC2)cc1	13µM*	1	?	-5%	-10%
SMILES	Sfp PPTase inh	FBPA coupling cs	Tau ThT inhib	Tau FP inhib	Tau fluor cs
CCCN1C(=O)/C(=C/c2ccncc2)SC1=S	56µM*	1	8%	3%	9%
Cc1ccc(Nc2nc(N)c([N+](=O)[O-])c(NCCO)n2)cc1C	-3%	-1	nt	-8%[0.0958 µM]	0%[0.0958 µM]
Cc1ccc(N2NC(=O)/C(=C/c3ccc(-c4ccc(Cl)c(C(=O)O)c4)o3)C2=O)cc1C	11%	1	?	-5%	-22%
CCCC[C@H](NC(=O)[C@H](CC(C)C)NC(=O)CNC(=O)[C@@H](NC(=O)[C@H](Cc1ccccc1)NC(=O)[C@H](CO)NC(=O)[C@@H](N)CC(=O)O)C(C)C)C(N)=O	-3%	0	nt	nt	nt
Cc1cccc(OCC(=O)Nc2ccc(N3CCCC3)cc2)c1C	?	-3	14µM*	10%	?
CCCC[C@H](NC(=O)[C@H](CO)NC(=O)[C@H](Cc1ccc(O)cc1)NC(=O)[C@H](CO)NC(C)=O)C(=O)N[C@@H](CCC(=O)O)C(=O)N[C@@H](Cc1cnc[nH]1)C(=O)N[C@H](Cc1ccccc1)C(=O)N[C@@H](CCCNC(=N)N)C(=O)N[C@@H](Cc1c[nH]c2ccccc12)C(=O)NCC(=O)N[C@@H](CCCCN)C(=O)N1CCC[C@H]1C(=O)N[C@H](C(N)=O)C(C)C	13%	0	nt	nt	nt
Cc1cc(C)cc(NS(=O)(=O)c2ccc(-c3cc(C)no3)cc2)c1	nt	nt	2%	?	?
CCCc1cc(=O)n2[nH]c(-c3ccc(Cl)cc3)cc2n1	8%	-4	nt	nt	nt
CCc1cccc(CC)c1N(COC)C(=O)Cn1c(C(C)O)nc2ccccc21 (stereo not drawn)	89µM*	-21	-7%	-3%	-5%
COc1ccccc1NC(=O)CN1CCCN(S(=O)(=O)c2ccc(Br)cc2)CC1	nt	nt	-18%	0%	-24%
O=C(CSc1ncc(-c2ccc(Cl)cc2)[nH]1)Nc1ccccc1F	nt	nt	-22%	-4%	14µM*[quencher]
CCOC(=O)N1CC=C2C(C#N)=C(N)C(C#N)(C#N)[C@H](c3ccsc3)[C@H]2C1	-6%	1	?	?	-12%
CC(=O)Nc1ccc(NC(=S)NC(=O)c2cc3ccccc3o2)cc1	1%	2	?	?	-8%
Cc1ccc(C2C(C#N)=C(N)SC(N)=C2C#N)o1	13µM*	-25	14µM*	18µM*	?
CC(=O)N1C(=O)/C(=C2\SC(=S)N(NS(=O)(=O)c3ccc(C)cc3)C2=O)c2ccccc21	45µM*	2	14µM*	?	?
C/C(=N\Nc1ccc([N+](=O)[O-])cc1)c1ccco1	13%	-2	5µM*	9%	?
O=C(c1cnccn1)N1CCC2(CC1)CCN(c1cccc(-c3ccccc3)c1)CC2	-8%	0	nt	nt	nt
NC(=O)c1ccc(N=Nc2c(-c3ccccc3)[nH]n(-c3ccccc3)c2=O)cc1	-11%	1	?	15%	?
COc1ccc(Nc2nc3ccccc3nc2NS(=O)(=O)c2cccs2)cc1	20%	10	14µM*	15%	?
COc1ccccc1C(=O)Nc1sc(Nc2ccccc2)nc1C(N)=O	nt	nt	3.2µM*	?	7.1µM*[quencher]
CCc1ccc(/C=C2\CN(CC)Cc3c2nc2ccccc2c3C(=O)O)cc1	2.5µM*	-34*	25µM*	?	-29%
Oc1ccc2ccccc2c1C=NC1CCCCC1	-28%	-24	25µM*	?	?
Cc1ccccc1N1C(=O)c2sc3nc4c(c(=O)n3c2C1=O)CCC4	22µM*	-4	?	?	-6%
CCCCOC(=O)Nc1sc2c(c1C(=O)OC)CCC2	50µM*	1	?	-9%	-16%

Source: PubChem
